According to PubChem BioAssay (NCI):
About 79,000 compounds went through this panel and 15% of them were active in at least one assay; those are over-represented in the sample as a whole. A number with no mark means an inactive call. The source made the active and inactive calls. No stated cut-off is given here; in the data, active means growth inhibition above about 70%; inactive means the rest.

Legend:
[1] = NCI Yeast Anticancer Drug Screen. Data for the rad50 strain (AID 155);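 further: 0% = growth of vehicle-only cultures of the same strain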; conditions: S. cerevisiae rad50 strain growth inhibition; at 50.0 µM; stronger effect = higher value
Procedure, shortened: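 Cells are treated with compound, grown, and their growth is then scored against vehicle-only cultures of the same repair-deficient yeast strain.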

[2] = NCI Yeast Anticancer Drug Screen. Data for the mec2-1 strain (AID 157); conditions: S. cerevisiae mec2-1 strain, at 50.0 µM, stronger effect = higher value
Procedure, shortened: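 Cells of the genetically defined mec2-1 yeast strain are incubated with test compound. Inhibition of growth is calculated against vehicle-treated controls.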

[3] = NCI Yeast Anticancer Drug Screen. Data for the sgs1 mgt1 strain (AID 161);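 further: 0% = growth of cultures given vehicle only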; conditions: S. cerevisiae sgs1 mgt1 strain, at 50.0 µM, stronger effect = higher value
Procedure, shortened: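 Test agents were incubated with a DNA-repair-mutant yeast strain. Growth was then read and compared against vehicle-treated controls.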

[4] = NCI Yeast Anticancer Drug Screen. Data for the cln2 rad14 strain (AID 165);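 further: 0% = growth equal to vehicle treated cultures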; conditions: S. cerevisiae cln2 rad14 strain, at 50.0 µM, stronger effect = higher value
Procedure, shortened: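 The screen exposed genetically defined yeast (cln2 rad14) to test compounds and scored growth inhibition relative to vehicle-treated controls.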

[5] = NCI Yeast Anticancer Drug Screen. Data for the bub3 strain (AID 167); conditions: S. cerevisiae bub3 mutant strain, at 50.0 µM, stronger effect = higher value
Procedure, shortened: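 Part of a panel of yeast mutants defective in DNA damage repair or cell cycle regulation. Each strain is grown with compound, and inhibition is calculated relative to solvent-treated cultures.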

[6] = NCI Yeast Anticancer Drug Screen. Data for the mlh1 rad18 strain (AID 175); conditions: S. cerevisiae mlh1 rad18 strain growth inhibition; at 50.0 µM; stronger effect = higher value
Procedure, shortened: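 Compound-treated yeast growth, normalised to vehicle controls. Strain bears defined DNA repair mutations.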

Row | SMILES | growth inhibition [1] [%] | growth inhibition [2] [%] | growth inhibition [3] | growth inhibition [4] [%] | growth inhibition [5] [%] | growth inhibition [6] [%]
1 | CCCCCCCCCCCCCC#N | 5.85 | -3.55 | 3.35% | 5.25 | 1.65 | 25.8
2 | CCNCC(=O)Nc1ccc2c(c1)C(=O)c1ccc(NC(=O)CNCC)cc1C2=O | 20.9 | 28.5 | 29.2% | -4.55 | 3.85 | 50.8
3 | CSc1nc(-c2ccc([N+](=O)[O-])cc2)oc1/N=C/c1ccc([N+](=O)[O-])cc1 | -8.45 | -9.65 | -14.6% | -29.1 | 3 | 4.35
4 | O=S(=O)(c1ccc(NC(=S)N2CCOCC2)cc1)N1CCCCC1 | -3.45 | 1.1 | -10.1% | 1.6 | -5.95 | 8.65
5 | O=C(CCBr)OCCC1CCCCC1 | -1.95 | -2.45 | -0.8% | -16.1 | -7.05 | 5.6
6 | CSc1c(C#N)c(N)n2c1C(=O)N(c1ccccc1)C2=S | -52.7 | 25.6 | -26.9% | 20.1 | 26.1 | -4.8
7 | CCCC1(C)OCC(C)([N+](=O)[O-])CO1 (configuration not stated) | -26 | -11.2 | -3.25% | -22.4 | -24 | 10.8
8 | CC(=O)NCCCCNS(=O)(=O)c1ccc(C)cc1 | -16.1 | -3.15 | -17.4% | -6.1 | -0.7 | 5.1
9 | N=C(N=C(C(Cl)(Cl)Cl)C(Cl)(Cl)Cl)N=C(C(Cl)(Cl)Cl)C(Cl)(Cl)Cl | 8.75 | 15.3 | 11.1% | -8.55 | -24.2 | 19.6
10 | COP(=O)(O)OP(=O)(O)OC | 1.2 | -29.5 | 25.2% | 6.35 | 13.8 | 16.8
11 | CC(/C=N\Nc1ccc([N+](=O)[O-])cc1)=N/N=C(N)N | 8.35 | -2.9 | 9.55% | -10.9 | 3.1 | 18.7
12 | CN=C(N)SCCCCCCSC(N)=NC | -1.5 | 0 | 16.6% | 26.1 | -3.6 | 4.15
13 | COC1=CC(=C(c2ccc(O)c(OC)c2)c2ccc(O)c(OC)c2)C=CC1=O | -2.75 | -6.95 | -2.55% | 4.4 | -22.4 | -31.9
14 | O=C1CSC(c2cccc(F)c2)N1CCN1C(=O)CSC1c1cccc(F)c1 (configuration not stated) | 27.7 | 16.7 | 9.65% | 20.6 | 2.4 | -7.5
15 | COC(=O)C1=C(C)C(=O)[C@]23C(CCCC[C@H]12)C(=O)[C@H](C(=O)OC)C3C (some centres not stated) | -19.7 | -31.2 | -11% | -20.9 | -13.9 | 16.1
16 | Cc1cc(S(=O)(=O)O)cc(Cl)c1N | -11.3 | -27.9 | -0.85% | -0.5 | -23.8 | -9.4
17 | CCOc1ccccc1NC(=O)CC(C(=O)OC)C(=O)C(=O)OC (configuration not stated) | -10 | 5.75 | -24.1% | 20 | -8.9 | -9.75
18 | CCCC(=O)Nc1ccc(OC)cc1 | 16.8 | 11.2 | 9.55% | -43.2 | -1.85 | 1.9
19 | C=C(CCCC(C)OC(=O)NC(C)c1cccc2ccccc12)[Si](C)(C)C (configuration not stated) | -41.7 | -20.1 | -19.6% | -6.6 | 8.3 | -26.4
20 | O=C(CN(Cc1ccccc1)Cc1ccccc1)C(O)C1OC(c2ccccc2)OCC1O (configuration not stated) | 1.45 | -5.55 | -2.3% | -4.5 | -1.65 | -4.1
21 | Cc1cccc(C)c1N1C(=O)C(=O)C(c2nc3ccccc3s2)C(=Nc2cccc3c(=O)[nH][nH]c(=O)c23)C1=O (configuration not stated) | 30.5 | 13.9 | 17.6% | 23.2 | 0.95 | 23.7

Row | SMILES | growth inhibition [1] [%] | growth inhibition [2] [%] | growth inhibition [3] | growth inhibition [4] [%] | growth inhibition [5] [%] | growth inhibition [6] [%]
22 | COc1ccc(N=Nc2c(C)c(C#N)c(=S)n(C3OC(CO)C(O)C(O)C3O)c2-c2ccccc2)cc1 (configuration not stated) | 0.55 | 2.85 | 20.1% | 10.7 | 11.8 | 23.9
23 | CC/C(=N/NC(=O)NN)c1ccc(Cl)cc1 | -2.2 | 14.3 | -1.2% | -1.8 | 22.6 | 17.6
24 | C=CCC12CCC(=O)[C@@]1(C)CC=C(O)C2=O (some centres not stated) | 8.6 | -2.8 | 17.2% | -18.2 | 0.6 | 0.9
25 | COc1ccc(OC)c(-c2cc(C(=O)O)c3cc4ccccc4cc3n2)c1 | 5.85 | 6.05 | -32.8% | -69 | -52.8 | 17.2
26 | CC1(c2ccccc2)SCCS1 | 4.9 | 2.05 | -7.7% | -34.3 | -13.9 | -6.4
27 | C/[N+]([O-])=N/COC1OC(COC2OCC(O)C(O)C2O)C(O)C(O)C1O (configuration not stated) | 7.5 | -0.4 | 25.6% | 13.8 | 8.85 | 3.7
28 | CCCCCCCCC1CCC(=O)O1 (configuration not stated) | 19.8 | 1.8 | 16.7% | 7.45 | 7.25 | 9
29 | CN(C)c1ccc(C(=O)CCCN2CCC(O)(c3ccc(Cl)cc3)CC2)cc1 | 37.4 | 14.8 | 36.6% | 6.4 | 18.1 | 21.9
30 | CN(C)Cc1cc(N=Nc2c(Cl)cccc2Cl)ccc1O | 14.4 | 19.8 | 8.35% | 1.95 | 28 | 18.4
31 | Cc1cc(=O)c(CO)n[nH]1 | 8.75 | 15.2 | 3.7% | 6.8 | 3.45 | 19.5
32 | COc1ccc(N2C(=O)C(=O)C3(CCCCC3)C2=O)c2ccccc12 | -6.15 | -25.7 | -16% | 10.8 | 1.05 | 0.3
33 | N#Cc1[nH]cnc1O | -9.6 | -10.4 | -11.4% | 7.7 | 17.4 | -5.85
34 | O=C1c2ccccc2C2(O)Nc3cc(O)ccc3C12O (configuration not stated) | -24.6 | -23.1 | -15.1% | -14.1 | -11.8 | -19.6
35 | Cc1ccc(NC(=O)c2cc(S(=O)(=O)n3cc[nH]c3=O)c(S)cc2Cl)cc1 | 14.5 | -5.85 | 23.9% | 8.65 | -4.75 | 34
36 | O=S(=O)(Nc1nccs1)c1ccc(Cl)cc1 | 25.1 | 46 | 74.2% (active) | 20.4 | 33 | 68.2
37 | CC(=O)/C(N=Nc1ccccc1SCCC#N)=C(\C)O | 12.2 | -2.55 | -8.1% | -28.6 | 9.15 | 1.5
38 | O=C1NC(=O)C(=Nc2cccc3c(=O)[nH][nH]c(=O)c23)C(c2nc3ccccc3s2)C1=O (configuration not stated) | 20.2 | -9.7 | -12.8% | 8.7 | -3.05 | 4.7
39 | O=C(O)C(C(=O)O)C1CCCCC1 | -14.6 | -20.6 | -20.6% | -0.95 | -6.5 | -15.8
40 | CCOC(=O)C(NC(=O)c1ccccc1)(C(=O)OCC)c1ccccn1 | 8.55 | -13.5 | 9.65% | 18.8 | 9.6 | 22.6
41 | CC(=O)OC/C=C1/CC[C@H]2[C@@H]3CCC4=CC(=O)[C@H](C)C[C@]4(C)[C@H]3[C@@H](O)C[C@]12C | -1.85 | -2 | 4.05% | 1.8 | -9.2 | -21.8
42 | CCC(=O)NC(Nc1cccc(F)c1C)(C(F)(F)F)C(F)(F)F | -22.4 | 23.4 | -37.4% | 14.7 | 7.25 | -5.5
